# High-throughput results (PubChem)
# Rows were chosen to be rich in hits. Some 1.3% of all compounds tested hit in one or more screens of this group.
# AmpC detergent: inhibitors of E. coli AmpC beta-lactamase with detergent; AID 485294; actives 0.041% (n = 370,000); AmpC hydrolysis of nitrocefin, absorbance 480 nm, 0.01% Triton; Potency, µM (top dose mostly 114 µM), for inactives: top-dose activity change, negative = inhibition, hits mostly inhibitors;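 note: 0% = no-compound wells and -100% = no-enzyme wells; nearly all actives have a fitted effect of over 25% in size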
# Target sequence (P00811 whole entry, looked up): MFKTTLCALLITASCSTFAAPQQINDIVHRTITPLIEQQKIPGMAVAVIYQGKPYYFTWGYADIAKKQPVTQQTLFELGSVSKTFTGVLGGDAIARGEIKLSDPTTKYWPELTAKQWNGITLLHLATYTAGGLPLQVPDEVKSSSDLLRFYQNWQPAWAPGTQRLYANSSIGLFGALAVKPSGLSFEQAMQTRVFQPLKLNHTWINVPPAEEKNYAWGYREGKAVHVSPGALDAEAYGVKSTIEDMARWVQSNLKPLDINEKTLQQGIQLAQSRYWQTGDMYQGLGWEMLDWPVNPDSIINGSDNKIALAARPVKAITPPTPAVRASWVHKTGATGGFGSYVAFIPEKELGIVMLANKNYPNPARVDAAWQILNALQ
#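 AmpC (5.3 nM in the dispensed reagent) in 20 mM phosphate pH 7.0 with 0.01% (detergent screen) or 0.0001% Triton X-100 was preincubated with compounds for 15 min at room temperature. Nitrocefin was then added from an 800 uM solution, and hydrolysis was followed at 480 nm.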
# VACV Venus inh: vaccinia inhibition (Venus reporter); AID 720580; Vaccinia virus Venus reporter expression, fluorescence; Potency, µM (top dose mostly 36.5 µM), inactives show at the top dose activity change, negative = inhibition, most hits filed as inhibitors; actives 0.46% (n = 330,000); calls by dose curve; tested in A549 cells; note: % is set by controls: 0 for no effect and ±100 for the full control effect; nearly all actives have a fitted effect of over 30% in size
# SARS PLP yeast: blocks SARS-CoV papain-like protease in a yeast assay; actives 0.19% (n = 330,000); S. cerevisiae expressing SARS-CoV PLpro, growth rescue; AID 485353; Potency, µM (titrated, usually from 32.9 µM), for inactives: at the top dose activity, positive = growth rescue, actives largely listed as activators; calls by dose curve; note: 0% is about no effect; nearly all actives have a fitted effect of over 55% in size
# AMA1 RON2 block: inhibitors of Plasmodium falciparum AMA1-RON2 interaction. AlphaScreen AMA1-biotinylated RON2 peptide binding. actives 0.2% (n = 360,000). Potency, µM (titrated, usually from 58.2 µM), inactives show top-dose activity change, negative = inhibition, usual class: inhibitors;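 note: 0% = vehicle wells and -100% = peptide control; nearly all actives have a fitted effect of over 45% in size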
#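 AMA1 (3D7) with his tag at 25 nM final met compounds first, then biotinylated RON2 peptide at 25 nM; detection used donor plus acceptor beads, 10 µg/mL apiece, read by AlphaScreen after 30 min at room temperature.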
# AmpC inh no detg: blocks E. coli AmpC beta-lactamase in detergent-free assay; P00811; AmpC nitrocefin hydrolysis, absorbance 480 nm, 0.0001% Triton; Potency, µM (series often up to 57.1 µM), for inactives: top-dose activity change, negative = inhibition, most hits filed as inhibitors; actives 0.52% (n = 330,000); AID 485341;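 note: plate controls were no compound for no effect and no enzyme for full effect; nearly all actives have a fitted effect of over 20% in size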
#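 AmpC (5.3 nM in the dispensed reagent) in 20 mM phosphate pH 7.0 with 0.01% (detergent screen) or 0.0001% Triton X-100 was preincubated with compounds for 15 min at room temperature. Nitrocefin was then added from an 800 uM solution, and hydrolysis was followed at 480 nm.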
# Vaccinia mCherry: vaccinia inhibition (mCherry reporter); actives 0.63% (n = 310,000); Vaccinia virus mCherry reporter infection, fluorescence; Potency, µM (series often up to 36.5 µM), for the others: at the top dose activity change, negative = inhibition, actives largely listed as inhibitors; calls by dose curve; tested in A549 cells; note: % is set by controls: 0 for no effect and ±100 for the full control effect; nearly all actives have a fitted effect of over 35% in size
# * marks the source's active call; other numbers are inactive results; i = inactive; ? = inconclusive; . = no result shown; ! = repeats disagree; [ ] = remark or other dose. Unless noted, calls come from the whole dose curve; as a rule, active = well fitted curve in the direction sought with a large enough effect; inconclusive = small, poorly fitted or top-dose-only effect, or another doubt; inactive = no such curve, though single readings can be large; an effect the other way counts as inactive or inconclusive. Potency is the fitted concentration of half-maximal effect.
SMILES,AmpC detergent,VACV Venus inh,SARS PLP yeast,AMA1 RON2 block,AmpC inh no detg,Vaccinia mCherry
CC[N+](CC)(CC)c1ccc(/C=C/c2ccc3ccccc3n2)cc1,.,i,.,.,.,i
O=C1NC(=S)N(c2ccccc2)C(=O)/C1=C/c1ccco1,-13.7%,29.6%,-5.3%,8.91µM*,-42.3%,i
COc1ccc(C(=O)OCC(=O)NCC2CCCO2)c(F)c1 (stereo not given),-3.4%,.,0.7%,-5.5%,-10.7%,.
O=C(c1cccc(Cl)c1Cl)N(Cc1ccco1)Cc1cccs1,.,-3.4%,.,.,.,24.6%
Cc1cc(N2CCN(C)CC2)nc2ccc(NC(=O)Nc3ccc(Cl)cc3)cc12,16.6%,-5.9%,.,.,.,-11.6%
Cc1cc2c(c(-c3nc4ccccc4s3)c1)OC(CNC(=O)c1occc1C)C2 (stereo not given),.,7.3%,.,.,.,-9.2%
COc1cccc(C(=O)N/N=C(/c2ccccc2)c2ccccn2)c1,-1.7%,?,-35.6%,96.4%,-11.8%,2µM*
CCN1CCc2c(sc(NC(=O)c3ccc(S(=O)(=O)N(CC)c4ccccc4)cc3)c2C(N)=O)C1,5.1%,11.2µM*,-0.7%,-10.6%,66.1%,?
CC(C)(C)c1ccc(C(O)CCCN2CCC(C(O)(c3ccccc3)c3ccccc3)CC2)cc1 (stereo not given),-0.3%,11.2µM*,0.9%,-9.3%,-25.6%,12.6µM*
Cc1cc(C)cc(N2C(=O)NC(=O)/C(=C\c3cccn3-c3ccccc3)C2=O)c1,?,14.1µM*,-41.9%,-27.7%,-19.6%,?
COCCNC(=O)c1c[nH]c2ccc(S(=O)(=O)N3CCc4ccccc43)cc2c1=O,-0.2%,5.62µM*,1.9%,6.6%,151.9%,?
CSc1nnc(CCNC(=O)c2ccc(-c3cccc(F)c3)cc2)n1-c1ccc(F)cc1,.,-4.3%,.,.,.,-16.3%
CCOC(=O)c1[nH]c(C)c(CCC(=O)Nc2cccc(SC)c2)c1C,-3.3%,-18.9%,.,.,.,-16.4%
CCCOc1ccc(C(=O)NNC(=S)NC(=O)c2ccccc2)cc1,-4.1%,?,-6.7%,81.4%,-46.0%,?
COc1cccc(NS(=O)(=O)c2ccc3[nH]cc(C(=O)NCCc4ccccc4)c(=O)c3c2)c1,1.5%,-5.3%,.,.,.,-4.8%
Cc1cc(=O)[nH]c(NN=Cc2c(Cl)cccc2Cl)n1,.,-12.9%,.,89.7%,.,-8.5%
CCC(=O)NC(=S)NNC(=O)c1ccc(OC)cc1,56.2µM*,-3.4%,-3.4%,22.7%,-44.5%,-24.7%
COc1ccc(O)c(CN2CCC3(CCC(CNC(=O)C4CCCO4)O3)CC2)c1 (stereo not given),.,13.6%,.,.,.,-3.1%
Cn1nnc(NC(=S)NC(=O)c2cccs2)n1,-0.2%,-7.9%,9.5%,43.9%,-44.3%,-1.4%
O=C(Nc1nc(-c2ccccn2)cs1)c1ccccc1-n1cnnn1,2.6%,-24.9%,0.2%,-30.3%,-29.5%,1.26µM*
CC(=O)NC(c1ccc(Cl)cc1)c1ccc2cccnc2c1O (stereo not given),.,.,.,-19.4%,.,.
Cn1c(C2CCC2)nc2cc(C(=O)N3CCOc4ccccc4C3)cc(NC(=O)C3CCCO3)c21 (stereo not given),.,-4.3%,.,.,.,-18.2%
CC(C)Cn1c(=O)c(C(=O)Nc2ccccc2S(N)(=O)=O)c(O)c2ccccc21,?,?,-2.3%,39.2%,-40.1%,?
c1cncc(OC2CCN(Cc3ccc4c(c3)CN(Cc3nc5ccccc5s3)CCO4)CC2)c1,.,7.8%,.,.,.,-8.5%
CCCCN(CCCC)S(=O)(=O)c1ccc(C(=O)Nc2sc3c(c2C(N)=O)CCN(CC)C3)cc1,6.4%,-12.7%,.,.,.,-14.3%
SMILES,AmpC detergent,VACV Venus inh,SARS PLP yeast,AMA1 RON2 block,AmpC inh no detg,Vaccinia mCherry
O=S(=O)(c1ccccc1)N(CC(F)(F)F)c1ccc(C(O)(C(F)(F)F)C(F)(F)F)cc1,.,11.2µM*!,.,10.5%,.,?
O=C(CCc1nnc2n(Cc3ccccc3Cl)c(=O)c3ccccc3n12)Nc1ccc(F)cc1,19.6%,10µM*,.,.,.,10µM*
CN(C)c1ccc(/C=C2/C[N+](C)(C)C/C(=C/c3ccc(N(C)C)cc3)C2=O)cc1,.,277.5%,.,22.4µM*,.,13.4%
O=C(Nc1cccc(-c2nc3ccccc3[nH]2)c1)c1cccc(NC(=O)c2ccco2)c1,?,.,3.3%,?,3.16µM*,.
O=[N+]([O-])c1ccc(/C=C/c2ccnc3ccccc23)cc1,.,18.5%,.,.,.,21.9%
O=C(N/N=C/c1c(O)ccc2ccccc12)c1ccc(Br)o1,?,?,11.7%,5.9%,-44.5%,2.82µM*
CC(C)C[C@@H](CN1CCCC1CN1C(=S)NC[C@@H]1Cc1ccc(O)cc1)N1C[C@H](Cc2ccccc2)N(CC2CCCCCC2)C1=S (stereo not given in full),.,-27.2%,.,-6.3%,.,-24.3%
CCCc1cc(=O)[nH]c2nnc(SCC(=O)NC3CCCC3)n12,?,-13.6%,-1.4%,22.2%,17.8µM*,i
O=C1C2C3C=CC(CC3)C2C(=O)N1/N=C/c1ccccc1O (stereo not given),4.4%,-14.9%,5.62µM*,99.4%,-33.7%,i
Cc1ccc(C2C(/C=C3/SC(=S)NC3=O)=C(c3cccs3)Oc3ccccc32)cc1 (stereo not given),6.5%,-20.8%,-9.3%,-5.0%,6.31µM*,-9.6%
CCN(c1ccccc1)S(=O)(=O)c1cc(C(=O)Nc2ccc(Br)cc2)ccc1F,?,12.6µM*,2.9%,-1.5%[11.6 µM],-15.0%,14.1µM*
COc1ccc(C(CCNCc2ccccc2)c2ccc(F)cc2)cc1 (stereo not given),-16.2%,?,9.6%,-4.5%,0.8%,?
COc1ccc(C(=O)N2CCN(c3ccccc3OC)CC2)cc1,0.3%,.,1.8%,-4.0%,-2.2%,.
NC(=O)c1ncn(C2OC(CO)C(O)C2O)c1N (stereo not given),.,-8.2%,.,.,.,-13.1%
CCCc1cc(=O)[nH]c2nnc(SCC(=O)Nc3ccc(NC(C)=O)cc3)n12,-12.2%,-5.4%,.,28.5%,-1.2%,i
CCSc1nnc(NC(=O)NC(CC)(C(F)(F)F)C(F)(F)F)s1,-2.2%,28.2µM*,-9.9%,-0.2%,-27.9%,.
CCOc1ccc(N2Nc3n[nH]c(N)c3N2)cc1,-9.9%,?,0.5%,49.4%,-44.9%,2µM*
Cc1ccc(C(=O)N/N=C/c2c(O)ccc3ccccc23)cn1,-3.6%,?,-9.8%,48.2%,-11.1%,2.24µM*
CC(NC(=O)c1ccco1)c1nnc2n1CCN(Cc1ccc(N(C)C)cc1)CC2 (stereo not given),.,-6.1%,.,.,.,-11.9%
COC(=O)c1c(NC(=O)c2ccc(OC(C)C)cc2)sc2c1CC(C)(C)NC2(C)C,1.0%,17.8µM*,2.2%,0.0%,-2.7%,?
